# Laboratory results: PubChem BioAssay (NCI)
# About 83,000 compounds went through this panel and 20% of them were active in at least one assay; those are over-represented in the sample as a whole.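 Note: values are percent growth. 100 is the growth of untreated cells, values between 100 and 0 indicate rising inhibition; between -100 and 0 indicates cell death.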 Values without a mark were called inactive. Active and inactive are the calls of the source. The calls were made as follows: active = growth percent below 10; inactive = the rest.
# Columns and labels:
# Assay in all cases: NCI-60 one-dose screen, 48 h (100 = growth as untreated, 0 = no growth, -100 = all killed)
# Conditions in all cases: 10 µM unless noted
# SK-MEL-2 melanoma = test system: SK-MEL-2 melanoma
# EKVX NSCLC = test system: EKVX NSCLC
# SN12C renal = test system: SN12C renal
# UO-31 renal = test system: UO-31 renal
# TK-10 renal = test system: TK-10 renal
# ACHN renal = test system: ACHN renal
# CAKI-1 renal = test system: CAKI-1 renal
# A498 renal = test system: A498 renal
# CCRF-CEM leukemia = test system: CCRF-CEM leukemia
# MOLT-4 leukemia = test system: MOLT-4 leukemia
SMILES,growth (SK-MEL-2 melanoma),growth (EKVX NSCLC),growth (SN12C renal),growth (UO-31 renal),growth (TK-10 renal),growth (ACHN renal),growth (CAKI-1 renal),growth (A498 renal),growth (CCRF-CEM leukemia),growth (MOLT-4 leukemia)
COc1cc(-c2cncn2-c2ccc(-c3nc4ccc(F)cc4s3)cc2)ccc1F,37.7%,95.8%,94.7%,71.9%,92.1%,3.23% (active),25.7%,74.5%,81.5%,63.6%
Cn1ccnc1C(=O)/C=C/c1ccc(C(=O)Nc2ccc(Cl)cc2)cc1,82.4%,8.52% (active),0.398% (active),-74.7% (active),16.9%,-39.9% (active),-2.07% (active),19.5%,8.42% (active),5.13% (active)
Oc1ccc(Cl)cc1/C=N\NC(=S)N/N=C/c1cc(Cl)ccc1O,26.2%,50.3%,45.9%,16.1%,31%,15.3%,-7.22% (active),37.5%,8.57% (active),11.8%
CCOC(=O)c1ccc2c(c1)nc(-c1ccccc1)n2C1CCCCC1,86.1%,83%,105%,84%,116%,112%,101%,97.8%,79.4%,85.5%
O=C1/C(=C/c2ccc([N+](=O)[O-])cc2)COc2ccc(O)cc21,109%,92.3%,76.8%,53.7%,92.7%,82.7%,63.6%,99.5%,3.96% (active),39.3%
COc1ccccc1N1CCCCC1,104%,98.1%,93.9%,98.9%,95%,103%,97.8%,83.9%,108%,100%
O=C(CSc1nc2sc3c(c2c(=O)n1-c1ccccc1)CCCCC3)N/N=C/c1cccc([N+](=O)[O-])c1,90.2%,70.3%,66.8%,75.7%,96.2%,80.6%,60%,83.7%,76.6%,70.5%
c1cc2c(ccc3[nH]c(-c4ccc5[nH]ncc5c4)c4c(c32)CCCC4)n1,83.6%,62.7%,46%,53.3%,80.2%,32.3%,69.8%,74.3%,13.6%,-0.124% (active)
COc1ccc(-c2cc(-c3ccc(Cl)cc3)c(C#N)c(=O)n2Cc2ccc(C(=O)Nc3ccccc3N)cc2)cc1,79.3%,82.1%,79.1%,40.5%,140%,96.5%,55.8%,84%,42.6%,66.2%
CCCCCCCCCCC(CN(CC)CC)C(O)c1ccccc1 (stereo not given),65.8%,41.8%,57.1%,24.4%,45.3%,31.6%,45.5%,56.4%,4.36% (active),-15.2% (active)
COC(=O)c1cc(N=C2NC(=O)/C(=C/C=C/c3ccccc3)S2)ccc1O,74.1%,53.7%,38.6%,53.8%,53.2%,46.5%,29%,17.6%,20.7%,31.7%
O=c1c2cccc3c(N4CCCC4)ccc(c32)c2nc3ccccc3n12,113%,75.9%,64.8%,56.2%,87.6%,52.3%,51.3%,38%,53.7%,2.57% (active)
N#CSc1c[nH]c2cccc(/C=C/C(=O)/C=C(/C=C/c3cccc4[nH]cc(SC#N)c34)OB(F)F)c12,-65% (active),-10.4% (active),-21.8% (active),-76% (active),-51.7% (active),-48.9% (active),-12.5% (active),28.2%,-10.9% (active),-14.4% (active)
Nc1c(C(=O)Nc2ccccc2C(F)(F)F)sc2nc3c(cc12)CCC3,102%,97.1%,101%,98%,89.9%,99.6%,101%,95.1%,101%,88.1%
O=C(Nn1c2c(sc1=NC1CC1)C(=O)c1ccccc1C2=O)c1cc2ccc1CCc1ccc(cc1)CC2,49.5%,67.5%,30.9%,21.5%,115%,25.6%,30.8%,89.4%,22.6%,8.53% (active)
O=C(COc1ccc(-c2nc3cc(Cl)c(Cl)cc3[nH]2)cc1)N=Nc1c(O)[nH]c2ccc(Cl)cc12,90.2%,96.8%,74.5%,94.4%,91.4%,71.8%,76.3%,91.3%,24.2%,47%
Cn1c(=O)c2nc(/C=C/c3ccccc3)c(=O)[nH]c2n(C)c1=S,109%,101%,104%,86.9%,115%,105%,92.1%,97.8%,101%,103%
C1CCC([PH+](C2CCCCC2)C2CCCCC2[PH+](C2CCCCC2)C2CCCCC2)CC1.[Au].[CH-]1CCCCC1C1CCCC[N-]1 (stereo not given),-56.6% (active),-77.6% (active),-47.3% (active),-96.3% (active),-58.7% (active),-99.4% (active),-88% (active),-71.1% (active),2.23% (active),-6.51% (active)
O=C(N/N=C/c1ccc(Cl)cc1)c1[nH]c2ccc(Cl)cc2c1-c1ccccc1,-9.34% (active),40.7%,28.1%,24.7%,51.8%,28.4%,20.9%,36.2%,19.3%,33.7%
CCn1cc(C(=O)O)c(=O)c2cc(F)c(N3CCN(CC(=O)Nc4ccc(S(=O)(=O)Nc5nccc(C)n5)cc4)C(C)C3)c(F)c21 (stereo not given),119%,111%,98%,83.3%,129%,102%,88.6%,111%,102%,123%
COc1ccc(/C=N/C2=C(C#N)C(c3ccccc3)c3ccc4ccccc4c3O2)cc1 (stereo not given),49.4%,42.9%,38%,29.6%,59.7%,35.4%,28%,19.3%,9.58% (active),19.2%
Cc1cccc(CNc2c3ccccc3nc3ccccc23)c1,38%,44.5%,26.1%,14.7%,38.4%,15.8%,17.7%,-2.22% (active),14.8%,2.32% (active)
